HP1b chromo inh – HP1-beta chromodomain-methylated histone interaction inhibition. P83916. Potency, µM (titrated, usually from 114 µM), inactives show at the top dose activity change, negative = inhibition, hits mostly inhibitors. actives 0.56% (n = 390,000). AlphaScreen HP1-beta / biotin-H3K9me3 peptide binding; further: potency means the concentration at half of the fitted maximal effect; nearly all actives have a fitted effect of over 70% in size
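HP1-beta protein (50 nM final) preincubated 30 min at room temperature with biotinylated H3(1-18)K9me3 peptide (50 nM) in PBS pH 7.4, 0.01% Tween-20, then compound added for 30 min. AlphaScreen streptavidin donor/nickel chelate acceptor beads (10 ug/mL final), 30 min dark, luminescence read.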
G9a block – inhibitors of human histone lysine methyltransferase G9a; actives 8.8% (n = 350,000); Potency, µM (highest dose often 102 µM), without a hit: at the top dose activity, negative = inhibition, actives largely listed as inhibitors; G9a H3K9 monomethylation, AlphaScreen, 2 h; Q96KQ7; further: potency means the concentration at half of the fitted maximal effect; on the % scale 0 is the no-effect control and ±100 the full control effect; nearly all actives have a fitted effect of over 75% in size
Target sequence (Q96KQ7 913-1193 limits assumed): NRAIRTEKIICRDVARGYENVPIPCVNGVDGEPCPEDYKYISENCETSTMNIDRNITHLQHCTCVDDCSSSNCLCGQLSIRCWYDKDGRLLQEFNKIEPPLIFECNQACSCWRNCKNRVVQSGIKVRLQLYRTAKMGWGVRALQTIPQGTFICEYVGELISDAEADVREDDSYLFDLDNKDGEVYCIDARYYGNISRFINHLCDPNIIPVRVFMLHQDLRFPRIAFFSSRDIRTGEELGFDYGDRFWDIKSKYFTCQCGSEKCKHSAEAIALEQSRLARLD
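Methyltransferase reactions run at room temperature for 2 h (20 nM enzyme, 500 nM biotin-H3K9 peptide, 20 uM SAM) after a 15 min compound preincubation; product detected by AlphaScreen beads and anti-H3K9me1 antibody.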
PI5P4Ka inh – PI5P4K alpha (human) kinase inhibition | P48426 | PI5P4Kalpha enzyme, ADP-Glo luminescence, 60 min; active compounds read low | max response, % | actives 1.2% (n = 330,000); active means max response of -50% or lower; inconclusive means between -30% and -50%; inactive means -30% or higher; further: value at the top dose of about 77 µM; on the % scale 0 is the no-effect control and ±100 the full control effect
Target sequence (P48426 whole entry, looked up): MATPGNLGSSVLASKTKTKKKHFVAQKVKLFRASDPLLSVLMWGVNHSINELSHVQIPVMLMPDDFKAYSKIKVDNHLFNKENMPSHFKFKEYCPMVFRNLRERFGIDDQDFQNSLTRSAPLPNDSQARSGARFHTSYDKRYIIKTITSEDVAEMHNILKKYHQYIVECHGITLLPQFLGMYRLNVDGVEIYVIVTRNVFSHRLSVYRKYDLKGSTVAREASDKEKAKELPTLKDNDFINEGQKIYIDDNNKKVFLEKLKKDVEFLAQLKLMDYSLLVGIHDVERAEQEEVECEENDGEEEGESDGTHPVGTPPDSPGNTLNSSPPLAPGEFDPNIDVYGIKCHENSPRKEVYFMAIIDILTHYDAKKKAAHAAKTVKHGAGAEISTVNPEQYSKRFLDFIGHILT
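Reactions run in 0.038 M HEPES pH 7.4, 0.28 mM EGTA, 0.1% CHAPS and 5% DMSO, with PI5P4Kalpha, substrate, compound and 5 microM ATP final, one hour at room temperature. Readout is ADP-Glo luminescence.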
JMJD2A Tudor inh – blocks the human JMJD2A Tudor domain; actives 4.4% (n = 390,000); O75164; AID 504339; Potency, µM (top dose mostly 114 µM), without a hit: at the top dose activity change, negative = inhibition, actives largely listed as inhibitors; AlphaScreen JMJD2A-Tudor / H3K4me3 peptide binding; further: potency means the concentration at half of the fitted maximal effect; on the % scale 0 is the no-effect control and ±100 the full control effect; nearly all actives have a fitted effect of over 50% in size
BAZ2B block – BAZ2B (human) inhibition; Potency, µM (doses to about 114 µM), for the others: at the highest dose activity change, negative = inhibition, usual class: inhibitors; Q9UIF8; AlphaScreen BAZ2B-H3K14Ac peptide displacement; actives 4.4% (n = 360,000); further: potency means the concentration at half of the fitted maximal effect; on the % scale 0 is the no-effect control and ±100 the full control effect; nearly all actives have a fitted effect of over 60% in size
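Complex of BAZ2B and biotin-H3K14Ac (50 nM apiece) forms over 30 min at RT, then faces library compounds up to 110 uM for another 30 min; AlphaScreen beads added, 20 min dark incubation, luminescence read.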
PLK1 PBD block – blocks phosphopeptide binding to human PLK1 polo-box domain. Plk1 PBD binding of FITC phosphopeptide, fluorescence polarization. Potency, µM, inactives show max response, negative = inhibition, most hits filed as inhibitors. actives 2.8% (n = 360,000). P53350; further: potency means the concentration at half of the fitted maximal effect; series mostly up to about 57 µM; on the % scale 0 is the no-effect control and ±100 the full control effect; nearly all actives have a fitted effect of over 65% in size
* = called active by the depositor; [ ] = another dose, or the depositor's remark. Sampled rows, rich in hits. Any-hit rate of the full collection: about 12%. Unless noted, the call rests on the fitted dose curve; in most records, active means well fitted curve in the direction sought with a large enough effect; inconclusive means small, poorly fitted or top-dose-only effect, or another doubt; inactive means no such curve, though single readings can be large; an effect the other way counts as inactive or inconclusive.

How did CCOc1ccc(Nc2nc(NCC3CCCO3)c3ccccc3n2)cc1 (configuration not stated) do in these assays?
HP1b chromo inh: 2%; G9a block: 40µM*; PI5P4Ka inh: -9; JMJD2A Tudor inh: inconclusive; BAZ2B block: 32µM*; PLK1 PBD block: -7%

What do the screens show for `CCCCCCSC1=C(C#N)C(c2ccc(C)o2)CC(=O)N1` (configuration not stated)?
HP1b chromo inh: 21%; G9a block: inconclusive; JMJD2A Tudor inh: -20%; BAZ2B block: inconclusive; PLK1 PBD block: -22%

How did COc1cccc(CN(Cc2cccnc2)S(=O)(=O)c2ccc(-n3cnnn3)c(C)c2)c1OC do in these assays?
HP1b chromo inh: 20%; G9a block: 25µM*; JMJD2A Tudor inh: inconclusive; BAZ2B block: inconclusive; PLK1 PBD block: 0%

What do the screens show for `CC(=O)c1ccc(NS(=O)(=O)c2cc3c(cc2C)N(C)CCO3)cc1`?
HP1b chromo inh: -4%; G9a block: inconclusive; PI5P4Ka inh: -11; JMJD2A Tudor inh: inconclusive; BAZ2B block: inconclusive; PLK1 PBD block: 24µM*

Results for COc1ccc(S(=O)(=O)CCC(=O)Nc2ccc(OC)cc2OC)cc1 ?
HP1b chromo inh: 23%; G9a block: 10µM*; JMJD2A Tudor inh: -9%; BAZ2B block: -14%; PLK1 PBD block: -25%

Results for CC1=NN(c2ccccc2)C(=O)/C1=C\c1ccc(Oc2ccc([N+](=O)[O-])cc2[N+](=O)[O-])cc1 ?
HP1b chromo inh: inconclusive; G9a block: 45µM*; PI5P4Ka inh: -29; JMJD2A Tudor inh: 40µM*; BAZ2B block: 40µM*; PLK1 PBD block: 1.9µM*

Results for CCOC(=O)c1c(NC(=O)c2cccc([N+](=O)[O-])c2C(=O)O)sc2c1CCCC2 ?
HP1b chromo inh: 57%; G9a block: 21%; PI5P4Ka inh: inconclusive; JMJD2A Tudor inh: -26%; BAZ2B block: 4%; PLK1 PBD block: inconclusive

Results for COC(=O)c1cc(OC)c(OC)c(OC)c1NC(=O)c1cc(=O)n(C)c(=O)n1C ?
HP1b chromo inh: 22%; G9a block: 28µM*; JMJD2A Tudor inh: -5%; BAZ2B block: -9%

How did CC1CCN(c2cc(N)c(Cl)cc2[N+](=O)[O-])CC1 do in these assays?
HP1b chromo inh: -17%; G9a block: 50µM*; PI5P4Ka inh: 9; JMJD2A Tudor inh: inconclusive; BAZ2B block: inconclusive; PLK1 PBD block: -2%

Results for CCN(CC)c1ccc(CNc2ccc3c(c2)ncn3C(C)(C)C)cc1 ?
HP1b chromo inh: inconclusive; G9a block: 14µM*; PI5P4Ka inh: 4; JMJD2A Tudor inh: 14µM*; BAZ2B block: 11µM*; PLK1 PBD block: -1%

Results for COc1ccc(C(=O)/C=C/C(=O)N(CC(=O)NCCC(C)C)Cc2cccs2)c(O)c1 ?
HP1b chromo inh: -16%; G9a block: -30%; PI5P4Ka inh: -14; JMJD2A Tudor inh: -18%; BAZ2B block: -21%; PLK1 PBD block: 34µM*

What do the screens show for `CCn1cc(C(=O)N2CCN(c3ccccc3OC)CC2)c(=O)c2cc(S(=O)(=O)N3CCC(C)CC3)ccc21`?
HP1b chromo inh: 0%; G9a block: -7%[59 µM]; JMJD2A Tudor inh: -27%

How did O=C(O)c1ccc(N=C2c3ccccc3-c3ccccc32)cc1 do in these assays?
HP1b chromo inh: 19%; PI5P4Ka inh: 8; JMJD2A Tudor inh: -13%; PLK1 PBD block: -9%

How did CC1CCN(C(=O)CN2C(=O)C(=O)N(C(C)C)C2=O)c2ccccc2S1 (configuration not stated) do in these assays?
HP1b chromo inh: inconclusive; G9a block: inconclusive; PI5P4Ka inh: 2; JMJD2A Tudor inh: -14%; BAZ2B block: -2%; PLK1 PBD block: -13%

Results for CCOc1ccc(N(CC)C(=O)CSc2n[nH]c(-c3ccccc3)n2)cc1 ?
HP1b chromo inh: 11%[57 µM]; G9a block: 6%[59 µM]; JMJD2A Tudor inh: -8%; BAZ2B block: 0%

What do the screens show for `CN(C)c1ccc(-c2nnc(-c3ccccc3F)o2)cc1`?
HP1b chromo inh: 45%; G9a block: 112%; PI5P4Ka inh: -5; JMJD2A Tudor inh: 9%; BAZ2B block: 29%; PLK1 PBD block: -10%

Results for CCn1c2ccccc2c2cc(NC(=O)c3ccccc3[N+](=O)[O-])ccc21 ?
HP1b chromo inh: 3%; G9a block: 7.9µM*; PI5P4Ka inh: 3; JMJD2A Tudor inh: -35%; BAZ2B block: -38%; PLK1 PBD block: 0%

Results for Cc1cccc(C)c1NC(=O)Cn1c(=O)n(Cc2ccc3c(c2)OCO3)c(=O)c2oc3ccccc3c21 ?
HP1b chromo inh: 48%; G9a block: -5%[59 µM]; JMJD2A Tudor inh: -1%; BAZ2B block: -1%

What do the screens show for `O=C(O)c1cccc(NC(=O)c2ccccc2)c1`?
HP1b chromo inh: 20%; PI5P4Ka inh: -6; JMJD2A Tudor inh: -9%; PLK1 PBD block: -14%

What do the screens show for `CCOc1cc(CN2CCC(N3CCC(C(=O)NC4CC4)CC3)CC2)ccc1O`?
PI5P4Ka inh: 6; PLK1 PBD block: -1%

How did CCOC(=O)C1=C(C)NC(=O)NC1c1ccc(N(C)C)cc1 (configuration not stated) do in these assays?
HP1b chromo inh: 17%; G9a block: inconclusive; PI5P4Ka inh: -1; JMJD2A Tudor inh: -35%; BAZ2B block: -2%; PLK1 PBD block: -9%

How did Cc1ccccc1CS(=O)(=O)CCC(=O)NCc1ccc(F)cc1Cl do in these assays?
HP1b chromo inh: 55%; G9a block: 71%; PI5P4Ka inh: 2; JMJD2A Tudor inh: 5%; BAZ2B block: -15%; PLK1 PBD block: -6%

How did COc1ccc(Nc2ncc(C(=O)Nc3cc(Cl)c(OC)cc3OC)c3ccccc23)cc1 do in these assays?
HP1b chromo inh: 5%; G9a block: -41%[59 µM]; JMJD2A Tudor inh: -10%; BAZ2B block: -4%

What do the screens show for `Cc1ccc(CNC(=O)CSc2ccc(-c3ccco3)nn2)cc1`?
HP1b chromo inh: 17%; G9a block: inconclusive; PI5P4Ka inh: -1; JMJD2A Tudor inh: -16%; BAZ2B block: 0%; PLK1 PBD block: -6%

Results for CCCC(C)C(=O)Nc1nnc(CCc2ccccc2)s1 (configuration not stated) ?
HP1b chromo inh: 41%; G9a block: -10%; PI5P4Ka inh: -1; JMJD2A Tudor inh: -16%; BAZ2B block: -1%; PLK1 PBD block: -10%

How did Cc1ccc(-c2nnn(CC(=O)NCC3COCCO3)n2)o1 (configuration not stated) do in these assays?
HP1b chromo inh: inconclusive; G9a block: 16%[59 µM]; PI5P4Ka inh: -15; JMJD2A Tudor inh: 50µM*; BAZ2B block: -2%; PLK1 PBD block: 30µM*

Screening results (PubChem)
